Measurements: PubChem BioAssay (NCATS)
Records with an inconclusive call do not appear. Unmarked numbers belong to inactive results. The source made the active and inactive calls. Calls come from the whole dose curve; as a rule, active = well fitted activation curve with a large enough effect; inconclusive = small, poorly fitted or top-dose-only effect; inactive = no such curve, though single readings can be large or run the other way.

Target: D(1A) dopamine receptor (Homo sapiens) (UniProt P21728)
Assay: HTS Assay for Allosteric Agonists of the Human D1 Dopamine Receptor: Primary Screen for Potentiators (AID 488982); note: 0% is about no effect
Details: HEK293 T-REx D1 inducible cells, calcium flux, kinetic fluorescence; series mostly up to 8.37 µM; activity, positive = potentiation: at the top concentration
Description: Dopamine receptors (DARs) are involved in the etiology and/or therapy of a number of neuropsychiatric and endocrine disorders. For instance, all receptor-based antiparkinsonian drugs work via stimulating the […] DAR subtype whereas all FDA-approved antipsychotic agents are antagonists of this receptor. […] There are three different types of allosteric modulators that we are seeking, two of which will stimulate or augment receptor signaling, allosteric agonists and potentiators, while the third, allosteric antagonists, will attenuate receptor signaling. The present primary screening assay measures compound agonism by tracking calcium flux in a […], inducible Hek293 Trex D1 cell line.
Freshly passaged cells are plated in 1536 well black, clear bottom plates at a density of 4000 cells/well in 3 ul of complete media containing 1x tetracycline inducer. After an overnight incubation at 30 C in 5% CO2, cells are loaded with 2 ul of the no wash Calcium Assay Kit (ABD Bioquest) and incubated at room temperature for 30 to 90 minutes. A 10 cycle (1 second/cycle) baseline measurement is taken and then the FDSS online 1536 pintool delivers 23 nl of compound library (as well as dopamine controls) to the plate. The plate is measured for kinetically at 1 cycle/sec for 180 seconds and is considered to be the agonist portion of the assay (eg, compounds which activate a positive calcium response during this portion are flagged as potential agonists). Following the 180 second read, 1 ul of an EC20 of dopamine is delivered by an onboard pipette head. Measurements are taken kinetically for an additional 180 seconds.

Chain of D(1A) dopamine receptor (Homo sapiens) (P21728 whole entry, looked up): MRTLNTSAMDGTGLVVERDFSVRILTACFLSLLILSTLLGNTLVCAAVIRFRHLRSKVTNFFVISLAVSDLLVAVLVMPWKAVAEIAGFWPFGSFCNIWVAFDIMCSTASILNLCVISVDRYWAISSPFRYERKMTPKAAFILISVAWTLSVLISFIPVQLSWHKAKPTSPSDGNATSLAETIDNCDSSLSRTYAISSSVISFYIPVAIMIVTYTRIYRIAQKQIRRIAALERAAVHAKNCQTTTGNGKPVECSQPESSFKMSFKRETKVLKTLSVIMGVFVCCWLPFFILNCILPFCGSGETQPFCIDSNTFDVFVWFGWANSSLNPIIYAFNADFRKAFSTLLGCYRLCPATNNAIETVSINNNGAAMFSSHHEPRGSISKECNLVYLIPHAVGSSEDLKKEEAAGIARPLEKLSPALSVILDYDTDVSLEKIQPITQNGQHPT

SMILES | activity, positive = potentiation | outcome
NC1CCc2cc(O)c(O)cc2C1 (stereo not given) | -66.9% | 
C[C@@H]1O[C@H](C[N+](C)(C)C)C[C@H]1O | -2.5% | 
NC(N)=NOCCC(N)C(=O)O (stereo not given) | -6.12% | 
C[N+]1(C)C2CCC1CC(OC(=O)C(CO)c1ccccc1)C2 (stereo not given) |  | inactive
O=C(N[C@H]1CN2CCC1CC2)c1ccc(Cl)cc1 | -7.35% | 
C#CCOC(=O)C1=CCCN(C)C1 | 27.7% | 
NCCc1c[nH]c2ccc(O)cc12 | 5.64% | 
CC1=NN=C(c2ccc(N)cc2)c2cc3c(cc2C1)OCO3 | -33% | 
CNCCc1ccc(O)c(O)c1 | -81.9% | 
CCCCc1ccc(C(=O)O)nc1 | 35% | 
CC(=O)[C@H]1CCC2C3CC[C@H]4C[C@H](O)CC[C@]4(C)C3CC[C@@]21C (stereo not given in full) | 19.4% | 
CCCN(CCC)[C@@H]1CCc2ccc(O)cc2C1 | -81.5% | 
C=CCN1CC[C@]23CCCCC2[C@H]1Cc1ccc(O)cc13 (stereo not given in full) | -15.5% | 
NC(CCP(=O)(O)O)C(=O)O (stereo not given) | 1.62% | 
NCc1cc(=O)[nH]o1 | 12% | 
Cc1nccc2c1[nH]c1ccccc12 | -10.3% | 
CC(C)NC(C)Cc1ccc(I)cc1 (stereo not given) | -26.3% | 
NC(CP(=O)(O)O)C(=O)O (stereo not given) | 7.6% | 
C[C@]12CCC3C(CC[C@H]4C[C@H](O)CC[C@]34C)C1CC[C@@H]2C(=O)CO (stereo not given in full) | -0.248% | 
CC[C@@]1(O)C(=O)OCc2c1cc1n(c2=O)Cc2cc3ccccc3nc2-1 | 6.81% | 

SMILES | activity, positive = potentiation | outcome
COC(=O)[C@@H](N)CCCN=C(N)N[N+](=O)[O-] | 0.396% | 
Clc1cnc(Oc2ccc(Oc3ncc(Cl)cc3Cl)cc2)c(Cl)c1 | 12.2% | 
Cn1cnc(CCN)c1 | 17.2% | 
c1ccc(CCCN2CCN(CCOC(c3ccccc3)c3ccccc3)CC2)cc1 | -64.9% | 
NC(=O)CN1CC(O)CC1=O (stereo not given) | -2.49% | 
c1ccc(C2(c3ccccc3)CC2C2=NCCN2)cc1 (stereo not given) | 26.4% | 
CC(C)Oc1cccnc1N(C)C1CCN(Cc2ccccc2)CC1 | -45.1% | 
COc1ccc2c(c[n+](C)c3c4cc5c(cc4ccc23)OCO5)c1OC | 18.4% | 
CN[C@@H]1C[C@@H](c2ccc(Cl)c(Cl)c2)c2ccccc21 | -48.7% | 
CCCN1CCC[C@H](c2cccc(O)c2)C1 | 12.9% | 
O=C(O)CC[N+](=O)[O-] | -9.71% | 
O=C(Cc1ccc(Cl)c(Cl)c1)N1CCCCC1CN1CCCC1 (stereo not given) | 4.63% | 
CCCN1CCO[C@@H]2c3cc(O)ccc3OC[C@H]21 |  | inactive
CNCCc1c[nH]c2ccc(O)cc12 | -48.1% | 
CC(=O)NCCc1c[nH]c2ccccc12 | -3.12% | 
CC[C@@H](C(N)=O)N1CCCC1=O | 35% | 
O=C(O)Cc1cnc[nH]1 | 24.2% | 
Oc1ccc2c3c1O[C@H]1c4[nH]c5c(c4C[C@@]4(O)[C@@H](C2)N(CC2CC2)CC[C@]314)C[C@@]1(O)[C@H]2Cc3ccc(O)c4c3[C@@]1(CCN2CC1CC1)[C@H]5O4 | 25.2% | 
C[C@@H](N)Cc1cnc[nH]1 | 8.03% | 
c1ccc2sc(C3(N4CCCCC4)CCCCC3)cc2c1 | 27.5% | 
